Tests used:
Conditions in all cases: concentration: 1 μM, replicates: in singlicate; n = 1
MTOR = system: MTOR
MUSK = system: MUSK
MYLK2 = system: MYLK2
MYLK4 = system: MYLK4
MYLK = system: MYLK
MYO3A = system: MYO3A
MYO3B = system: MYO3B
NDR1 = system: T1, NDR1
T1 construct: gene STK38

NDR2 = system: NDR2
NEK10 = system: NEK10
NEK11 = system: NEK11
NEK1 = system: NEK1
NEK2 = system: NEK2
NEK3 = system: NEK3
NEK4 = system: NEK4
NEK5 = system: NEK5
NEK6 = system: NEK6
NEK7 = system: NEK7
NEK9 = system: NEK9
NIK = system: T2, NIK
T2 construct: gene MAP3K14
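Also: KINOMEscan kinase panel screen.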

SMILES	%Inh (MTOR)	%Inh (MUSK)	%Inh (MYLK2)	%Inh (MYLK4)	%Inh (MYLK)	%Inh (MYO3A)	%Inh (MYO3B)	%Inh (NDR1)	%Inh (NDR2)	%Inh (NEK10)	%Inh (NEK11)	%Inh (NEK1)	%Inh (NEK2)	%Inh (NEK3)	%Inh (NEK4)	%Inh (NEK5)	%Inh (NEK6)	%Inh (NEK7)	%Inh (NEK9)	%Inh (NIK)
COC(=O)Nc1nc2ccc(Oc3ccc(NC(=O)Nc4cc(C(F)(F)F)ccc4F)cc3)cc2[nH]1.Cl [GW654607]	34%	99.6%	33%	0%	10%	0%	0%	29%	0%	21%	0%	0%	0%	0%	0%	13%	0%	19%	57%	60%
COc1ccc(NC(=O)c2ccoc2)cc1-c1ccc(C(=O)NCC2CC2)cc1 [GW810437]	36%	0%	0%	0%	0%	7%	21%	32%	16%	16%	0%	0%	0%	37%	0%	0%	0%	0%	7%	40%
CC(C)(C)c1ccc(C(=O)Nc2cn3cc(-n4ccnc4)ccc3n2)cc1	10%	1%	18%	2%	0%	0%	0%	8%	7%	0%	0%	0%	0%	35%	0%	13%	2%	0%	3%	0%
Cl.Cl.NC(CNC(=O)c1cc(Br)c(-c2ccnc3[nH]ccc23)s1)c1ccccc1 (stereo not shown) [GSK1322949]	26%	22%	27%	97.2%	62%	34%	0%	96.4%	95.5%	1%	0%	54%	0%	5%	0%	16%	0%	0%	23%	11%
CN(C)CCOc1ccc(-c2cc(-c3ccc(Cl)c(O)c3)c(-c3ccncc3)[nH]2)cc1.Cl.Cl [SB-684387]	19%	0%	28%	9%	18%	39%	13%	35%	42%	0%	38%	9%	14%	2%	0%	22%	0%	0%	17%	0%
O=C(Nc1n[nH]c2nc(-c3ccccc3)ccc12)C1CC1 [SB-708999]	0%	13%	86%	11%	30%	25%	0%	0%	13%	0%	36%	0%	0%	2%	5%	49%	24%	0%	7%	18%
Cc1nn2c(=O)cc(N3CCO[C@H](C)C3)nc2n1Cc1cccc(Cl)c1Cl [GSK2373693]	61%	14%	6%	2%	0%	0%	0%	0%	0%	0%	0%	0%	18%	0%	0%	75%	0%	0%	0%	21%
COc1cccc(CC(=O)N2CCc3cc(-c4cn(C)c5ncnc(N)c45)ccc32)c1 [GSK2608899]	8%	27%	64%	7%	20%	38%	18%	22%	0%	7%	49%	21%	74%	4%	44%	24%	18%	11%	25%	0%
CN(c1ccc2c(c1)nc(NCc1ccccc1)n2C)c1ccnc(Nc2ccc(CS(C)(=O)=O)cc2)n1.Cl [GW811603]	10%	36%	26%	0%	8%	5%	19%	8%	0%	17%	0%	0%	0%	20%	0%	0%	60%	8%	55%	33%
CS(=O)(=O)c1cccc(CNc2nc(Nc3ccc4c(c3)CCC(=O)N4)ncc2C(F)(F)F)c1	62%	12%	16%	0%	7%	0%	0%	58%	0%	0%	0%	0%	0%	37%	0%	28%	6%	0%	0%	0%
Cc1ccc(O)cc1Nc1ccnc2cc(-c3ccc(CN4CCCCC4)o3)ccc12 [GW557777]	0%	3%	0%	2%	9%	4%	0%	0%	4%	0%	0%	0%	11%	3%	0%	0%	0%	9%	0%	0%
CCn1cnc2c(NCc3ccccc3)ncnc21 [SKF-96418]	37%	0%	0%	6%	0%	0%	0%	30%	14%	14%	0%	0%	0%	24%	0%	0%	0%	0%	0%	32%
CC(C)NCC(Cc1ccccc1)NC(=O)c1cc(Br)c(-c2ccnc3[nH]ccc23)s1.Cl.Cl (stereo not shown) [GSK1383281]	6%	0%	1%	79%	56%	19%	0%	90.3%	65%	2%	0%	91.9%	13%	16%	0%	68%	0%	0%	0%	0%
COc1cc(Nc2ccnc3cc(-c4ccncc4)ccc23)cc(OC)c1OC.Cl [GW494610]	20%	10%	13%	0%	84%	19%	6%	17%	0%	0%	8%	0%	0%	0%	0%	5%	1%	0%	4%	0%
Cc1ccc(NC(=O)c2ccnc(N3CCCCC3)c2)cc1-c1ccc(C(=O)NCC2CC2)cc1 [GW775610]	9%	0%	15%	0%	0%	0%	3%	0%	5%	0%	0%	0%	0%	4%	0%	0%	0%	8%	20%	15%
Cc1cccc(Nc2nc(NCCN)ncc2C(N)=O)c1 [GSK1292139]	12%	6%	5%	94.3%	8%	5%	0%	21%	25%	47%	3%	0%	0%	31%	29%	47%	0%	0%	18%	0%
Nc1ncc(-c2ccc3nccc(-c4ccncc4)c3c2)cc1S(=O)(=O)N1CCCCC1 [GSK1693850]	100%	0%	0%	10%	22%	22%	0%	30%	2%	54%	0%	2%	8%	4%	0%	18%	0%	0%	15%	11%

Source: PMC5540273 (PLoS ONE, 2017)
